The supplement of paper PMC11732987, “Enantioselective OTUD7B fragment discovery through chemoproteomics screening and high-throughput optimisation” (Communications Chemistry, 2025)

How the values were obtained:
Assay in all cases: log2 ratio of Biotin-Ahx-Ub-VS probe labelling (fragment/DMSO); higher = less target engagement (more negative = stronger competition), active = hit call of the paper (q ≤ 0.05, log2 ratio ≤ -1)
Conditions in all cases: compound concentration: 200 uM; treatment time: 3 h
[1] = target: T1, USP19 (UniProt O94966)
T1 sequence (whole entry): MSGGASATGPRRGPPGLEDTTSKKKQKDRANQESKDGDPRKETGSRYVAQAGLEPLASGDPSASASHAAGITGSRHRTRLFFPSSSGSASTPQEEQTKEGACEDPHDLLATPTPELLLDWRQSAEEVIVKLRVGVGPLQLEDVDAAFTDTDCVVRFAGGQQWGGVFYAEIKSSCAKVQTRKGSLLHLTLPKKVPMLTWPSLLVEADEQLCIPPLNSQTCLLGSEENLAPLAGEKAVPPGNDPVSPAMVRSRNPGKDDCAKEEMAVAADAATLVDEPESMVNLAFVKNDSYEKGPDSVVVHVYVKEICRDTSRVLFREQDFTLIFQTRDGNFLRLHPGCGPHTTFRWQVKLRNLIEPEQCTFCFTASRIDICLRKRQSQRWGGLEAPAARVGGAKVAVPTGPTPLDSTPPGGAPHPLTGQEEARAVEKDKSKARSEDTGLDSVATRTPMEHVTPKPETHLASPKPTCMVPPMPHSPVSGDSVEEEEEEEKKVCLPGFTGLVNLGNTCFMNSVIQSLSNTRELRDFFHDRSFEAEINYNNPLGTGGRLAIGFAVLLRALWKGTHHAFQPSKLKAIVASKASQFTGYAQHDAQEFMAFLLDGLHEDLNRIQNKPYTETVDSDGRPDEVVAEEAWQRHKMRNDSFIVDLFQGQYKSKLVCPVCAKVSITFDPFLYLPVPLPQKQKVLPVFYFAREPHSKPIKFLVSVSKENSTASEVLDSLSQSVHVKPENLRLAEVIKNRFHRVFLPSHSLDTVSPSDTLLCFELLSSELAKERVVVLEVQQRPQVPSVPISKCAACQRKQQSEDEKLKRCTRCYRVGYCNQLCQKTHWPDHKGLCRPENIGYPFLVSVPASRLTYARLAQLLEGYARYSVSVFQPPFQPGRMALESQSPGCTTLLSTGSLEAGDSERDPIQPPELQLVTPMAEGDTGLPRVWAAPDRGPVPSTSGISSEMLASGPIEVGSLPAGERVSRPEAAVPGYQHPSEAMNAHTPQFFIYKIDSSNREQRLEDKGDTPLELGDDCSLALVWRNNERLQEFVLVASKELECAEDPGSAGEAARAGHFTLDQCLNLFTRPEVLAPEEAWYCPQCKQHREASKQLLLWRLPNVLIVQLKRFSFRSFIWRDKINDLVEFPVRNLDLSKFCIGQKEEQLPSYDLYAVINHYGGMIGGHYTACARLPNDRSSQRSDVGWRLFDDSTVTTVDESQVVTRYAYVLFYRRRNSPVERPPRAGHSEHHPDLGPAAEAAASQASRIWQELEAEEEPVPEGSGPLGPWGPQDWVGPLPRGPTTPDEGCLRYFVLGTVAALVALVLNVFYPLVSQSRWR
In short: (§1)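 Labelled DUBs from HEK293T lysate were NeutrAvidin-enriched, digested with LysC and trypsin, and run by diaPASEF LC-MS/MS. Before that, each 495 µg sample in Tris/CHAPS/IGEPAL buffer with protease inhibitors was treated in triplicate with fragment at 200 µM or vehicle for 3 h, then with Biotin-Ahx-Ub-VS at 0.5 µM final for 1 h. Values are average log2 ratios of fragment over vehicle by unpaired t-test, based on global-median-normalised Spectronaut label-free quantities from proteins with ≥2 unique peptides.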

[2] = target: T2, USP22 (UniProt Q9UPT9)
T2 sequence (whole entry): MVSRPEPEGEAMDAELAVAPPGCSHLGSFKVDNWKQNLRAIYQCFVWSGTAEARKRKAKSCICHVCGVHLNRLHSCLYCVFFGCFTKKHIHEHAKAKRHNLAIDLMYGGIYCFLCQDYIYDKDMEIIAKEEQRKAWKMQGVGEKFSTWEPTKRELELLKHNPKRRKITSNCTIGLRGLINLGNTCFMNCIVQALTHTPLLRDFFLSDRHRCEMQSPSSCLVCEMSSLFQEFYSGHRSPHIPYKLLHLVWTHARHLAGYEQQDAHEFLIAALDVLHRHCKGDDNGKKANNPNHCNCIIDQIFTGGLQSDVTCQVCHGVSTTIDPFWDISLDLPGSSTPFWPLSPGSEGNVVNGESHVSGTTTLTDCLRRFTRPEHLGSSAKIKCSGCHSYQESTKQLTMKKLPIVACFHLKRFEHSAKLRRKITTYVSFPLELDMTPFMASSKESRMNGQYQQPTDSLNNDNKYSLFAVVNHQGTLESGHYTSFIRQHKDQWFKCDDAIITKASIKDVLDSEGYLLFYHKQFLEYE
In short: as §1

[3] = target: USP24 (UniProt Q9UPU5)
Sequence of USP24 (Q9UPU5 whole entry): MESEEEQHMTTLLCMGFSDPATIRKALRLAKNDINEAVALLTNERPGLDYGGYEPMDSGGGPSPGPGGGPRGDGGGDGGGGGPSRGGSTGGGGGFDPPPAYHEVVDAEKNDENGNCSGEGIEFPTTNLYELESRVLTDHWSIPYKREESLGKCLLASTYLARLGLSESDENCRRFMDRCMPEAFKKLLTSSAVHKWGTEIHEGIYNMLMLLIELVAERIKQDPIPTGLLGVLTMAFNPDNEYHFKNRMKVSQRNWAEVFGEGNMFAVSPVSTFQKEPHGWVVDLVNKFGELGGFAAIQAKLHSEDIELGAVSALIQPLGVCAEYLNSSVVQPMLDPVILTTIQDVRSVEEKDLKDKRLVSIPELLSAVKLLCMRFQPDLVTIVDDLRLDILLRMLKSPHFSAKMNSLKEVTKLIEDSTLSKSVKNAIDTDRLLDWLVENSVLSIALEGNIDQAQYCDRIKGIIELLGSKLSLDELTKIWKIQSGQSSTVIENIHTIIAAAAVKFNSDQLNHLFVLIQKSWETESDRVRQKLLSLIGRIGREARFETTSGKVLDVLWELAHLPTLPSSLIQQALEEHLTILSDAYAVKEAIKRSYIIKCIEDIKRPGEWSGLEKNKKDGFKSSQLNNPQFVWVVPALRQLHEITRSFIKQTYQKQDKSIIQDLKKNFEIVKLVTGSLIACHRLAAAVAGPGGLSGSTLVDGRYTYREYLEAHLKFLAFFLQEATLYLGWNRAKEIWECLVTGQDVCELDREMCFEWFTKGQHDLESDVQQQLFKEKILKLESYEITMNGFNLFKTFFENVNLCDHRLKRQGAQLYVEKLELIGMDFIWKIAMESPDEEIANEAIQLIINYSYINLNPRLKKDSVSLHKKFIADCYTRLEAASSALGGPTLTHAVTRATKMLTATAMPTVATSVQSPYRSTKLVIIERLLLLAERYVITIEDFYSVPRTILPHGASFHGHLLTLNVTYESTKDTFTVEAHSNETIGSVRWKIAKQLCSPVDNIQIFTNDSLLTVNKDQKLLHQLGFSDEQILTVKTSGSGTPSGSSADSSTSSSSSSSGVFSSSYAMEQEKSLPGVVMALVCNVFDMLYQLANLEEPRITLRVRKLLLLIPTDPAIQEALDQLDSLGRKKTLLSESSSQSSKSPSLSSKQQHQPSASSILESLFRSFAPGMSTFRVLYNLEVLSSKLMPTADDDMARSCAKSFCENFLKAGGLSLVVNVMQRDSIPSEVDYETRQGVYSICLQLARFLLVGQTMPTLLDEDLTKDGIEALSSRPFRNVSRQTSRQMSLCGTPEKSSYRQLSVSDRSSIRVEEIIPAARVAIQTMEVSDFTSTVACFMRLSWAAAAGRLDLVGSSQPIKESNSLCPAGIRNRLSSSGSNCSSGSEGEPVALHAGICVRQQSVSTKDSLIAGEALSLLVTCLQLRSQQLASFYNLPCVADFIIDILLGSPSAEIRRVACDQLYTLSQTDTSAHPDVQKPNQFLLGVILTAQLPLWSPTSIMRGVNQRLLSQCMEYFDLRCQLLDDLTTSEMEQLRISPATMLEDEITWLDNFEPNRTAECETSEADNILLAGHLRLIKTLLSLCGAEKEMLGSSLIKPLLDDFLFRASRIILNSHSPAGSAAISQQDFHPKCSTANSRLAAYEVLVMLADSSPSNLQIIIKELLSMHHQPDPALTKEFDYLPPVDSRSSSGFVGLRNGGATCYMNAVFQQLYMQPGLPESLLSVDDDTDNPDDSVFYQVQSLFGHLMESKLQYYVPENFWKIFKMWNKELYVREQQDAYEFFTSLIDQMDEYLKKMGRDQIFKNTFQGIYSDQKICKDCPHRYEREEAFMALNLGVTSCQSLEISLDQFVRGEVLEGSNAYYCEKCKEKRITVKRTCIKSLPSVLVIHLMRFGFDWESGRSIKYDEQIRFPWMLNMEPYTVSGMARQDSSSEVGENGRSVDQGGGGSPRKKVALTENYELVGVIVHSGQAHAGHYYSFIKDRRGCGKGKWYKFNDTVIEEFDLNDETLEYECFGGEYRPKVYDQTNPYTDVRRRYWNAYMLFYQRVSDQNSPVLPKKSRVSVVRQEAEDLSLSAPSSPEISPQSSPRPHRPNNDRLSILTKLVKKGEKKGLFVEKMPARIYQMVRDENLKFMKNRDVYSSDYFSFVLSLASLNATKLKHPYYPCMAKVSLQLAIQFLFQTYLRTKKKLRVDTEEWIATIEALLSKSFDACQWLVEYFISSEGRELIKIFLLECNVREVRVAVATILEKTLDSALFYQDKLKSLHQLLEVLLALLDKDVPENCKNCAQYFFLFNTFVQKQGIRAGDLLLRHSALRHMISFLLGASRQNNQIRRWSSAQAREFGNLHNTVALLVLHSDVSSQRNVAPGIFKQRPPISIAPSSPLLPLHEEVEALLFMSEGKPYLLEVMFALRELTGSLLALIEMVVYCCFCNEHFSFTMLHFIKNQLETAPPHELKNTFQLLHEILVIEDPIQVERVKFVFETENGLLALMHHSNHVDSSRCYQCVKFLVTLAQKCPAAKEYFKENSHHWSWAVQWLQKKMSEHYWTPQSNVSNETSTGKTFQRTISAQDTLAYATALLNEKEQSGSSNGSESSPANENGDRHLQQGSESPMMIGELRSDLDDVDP
In short: as §1

[4] = target: T3, USP25 (UniProt Q9UHP3)
T3 sequence (whole entry): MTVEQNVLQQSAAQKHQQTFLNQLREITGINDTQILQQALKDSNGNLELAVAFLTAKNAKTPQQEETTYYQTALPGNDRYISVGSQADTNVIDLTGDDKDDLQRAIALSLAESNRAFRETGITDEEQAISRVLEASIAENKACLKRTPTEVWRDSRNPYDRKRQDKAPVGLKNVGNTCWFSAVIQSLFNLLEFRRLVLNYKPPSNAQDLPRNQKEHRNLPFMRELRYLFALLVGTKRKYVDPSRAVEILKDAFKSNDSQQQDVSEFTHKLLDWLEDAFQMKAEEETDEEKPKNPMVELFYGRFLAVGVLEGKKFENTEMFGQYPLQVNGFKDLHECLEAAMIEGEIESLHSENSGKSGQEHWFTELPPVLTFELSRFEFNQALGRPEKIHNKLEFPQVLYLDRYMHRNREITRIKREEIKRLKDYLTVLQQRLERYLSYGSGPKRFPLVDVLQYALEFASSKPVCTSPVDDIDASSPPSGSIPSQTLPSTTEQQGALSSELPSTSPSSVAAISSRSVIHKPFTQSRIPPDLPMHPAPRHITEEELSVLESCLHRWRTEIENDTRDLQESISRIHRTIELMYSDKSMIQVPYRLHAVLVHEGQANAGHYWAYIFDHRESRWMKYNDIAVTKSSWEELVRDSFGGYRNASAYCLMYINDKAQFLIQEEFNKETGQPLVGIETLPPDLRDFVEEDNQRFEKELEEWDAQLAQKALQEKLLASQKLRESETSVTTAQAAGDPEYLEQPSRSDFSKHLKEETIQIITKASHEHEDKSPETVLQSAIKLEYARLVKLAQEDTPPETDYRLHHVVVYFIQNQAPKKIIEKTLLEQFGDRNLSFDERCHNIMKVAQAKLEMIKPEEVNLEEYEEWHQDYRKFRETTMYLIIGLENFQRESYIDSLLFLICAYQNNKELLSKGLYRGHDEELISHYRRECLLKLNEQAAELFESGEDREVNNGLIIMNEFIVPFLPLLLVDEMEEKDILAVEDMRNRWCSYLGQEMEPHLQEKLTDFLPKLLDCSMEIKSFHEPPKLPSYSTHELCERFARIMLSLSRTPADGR
In short: as §1

[5] = target: T4, USP28 (UniProt Q96RU2)
T4 sequence (whole entry): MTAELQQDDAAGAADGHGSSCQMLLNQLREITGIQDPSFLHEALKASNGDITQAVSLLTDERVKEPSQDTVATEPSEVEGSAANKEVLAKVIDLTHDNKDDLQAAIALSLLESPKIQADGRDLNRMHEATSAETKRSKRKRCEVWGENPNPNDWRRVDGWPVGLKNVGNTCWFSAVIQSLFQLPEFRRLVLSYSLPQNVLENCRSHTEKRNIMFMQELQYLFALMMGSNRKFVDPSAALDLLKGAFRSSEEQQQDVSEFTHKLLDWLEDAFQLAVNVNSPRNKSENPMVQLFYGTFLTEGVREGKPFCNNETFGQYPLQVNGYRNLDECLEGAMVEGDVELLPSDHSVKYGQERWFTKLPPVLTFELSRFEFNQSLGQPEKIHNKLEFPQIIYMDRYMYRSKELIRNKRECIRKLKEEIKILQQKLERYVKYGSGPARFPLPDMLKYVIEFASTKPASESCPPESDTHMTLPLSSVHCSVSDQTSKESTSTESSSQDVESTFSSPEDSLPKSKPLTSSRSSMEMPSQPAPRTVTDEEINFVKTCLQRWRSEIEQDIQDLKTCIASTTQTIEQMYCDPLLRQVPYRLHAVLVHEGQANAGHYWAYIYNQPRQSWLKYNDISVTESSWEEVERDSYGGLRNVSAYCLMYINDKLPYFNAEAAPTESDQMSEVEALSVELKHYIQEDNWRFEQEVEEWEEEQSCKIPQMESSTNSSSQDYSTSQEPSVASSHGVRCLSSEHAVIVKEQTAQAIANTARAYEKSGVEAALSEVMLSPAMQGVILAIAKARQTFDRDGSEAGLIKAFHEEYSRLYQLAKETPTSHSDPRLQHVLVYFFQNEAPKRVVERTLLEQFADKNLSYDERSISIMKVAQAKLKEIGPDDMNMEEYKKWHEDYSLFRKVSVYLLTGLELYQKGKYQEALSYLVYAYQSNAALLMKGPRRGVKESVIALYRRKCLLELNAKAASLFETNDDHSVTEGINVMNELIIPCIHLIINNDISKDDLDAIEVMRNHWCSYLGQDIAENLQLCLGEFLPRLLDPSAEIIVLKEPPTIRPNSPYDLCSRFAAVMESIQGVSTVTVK
In short: as §1

Measured: log2 ratio of Biotin-Ahx-Ub-VS probe labelling

O=C(CCl)N(C1CCCC1)C1CCS(=O)(=O)C1 (stereo not given)
inactive: [1] -0.0865 | [2] 0.236 | [3] -0.274 | [4] 0.0715 | [5] -0.36
